This is an account of results in PubChem BioAssay (NCATS).

The target of assay [1] is Aldehyde dehydrogenase, mitochondrial (Homo sapiens) (UniProt P05091). The assay is described as follows: qHTS for Inhibitors of the Aldehyde Dehydrogenase Family (ALDH2) Primary screen (AID 2061308). Further: nearly all actives have a fitted effect of over 55% in size. Further: potency means the concentration at half of the fitted maximal effect. As to conditions: ALDH2 enzyme inhibition qHTS, 1536-well; series mostly up to 56 µM.
The target in assay [2] is Retinaldehyde dehydrogenase 3 (Homo sapiens) (UniProt P47895). The assay is described as follows: qHTS for Inhibitors of the Aldehyde Dehydrogenase Family (ALDH1A3) Primary screen (AID 2061315). The settings on record: ALDH inhibition qHTS; series mostly up to 56 µM. On the technique in general: Quantitative high-throughput screening tests each substance at several concentrations.

The structures appear in SMILES notation. Results filed as inconclusive are left out. Where a call stands in place of a potency, no number is given. Activity calls are given as the source filed them. The call rests on the fitted dose curve; in most records, active means well fitted curve in the direction sought with a large enough effect; inconclusive means small, poorly fitted or top-dose-only effect, or another doubt; inactive means no such curve, though single readings can be large; an effect the other way counts as inactive or inconclusive.

With `COc1ccc2nc(-c3ccc(C#N)cc3)sc2c1`, the Potency result in assay [1] and in assay [2] was “inactive” in each case.

Turning to `Cc1c(C(=O)O)[nH]c2c1C(=O)CCC2`, the Potency entry in assay [1] and in assay [2] was “inactive” each time.

For `COc1cccc(N2C(=O)c3ccccc3C2=O)n1`, the Potency result in assay [1] and in assay [2] was “inactive” throughout.

With `c1ccc2c(Nc3nnc(-c4ccncc4)s3)cccc2c1`, the Potency result in assay [1] and in assay [2] was “inactive” throughout.

For the compound `O=C(O)c1ccc2c(c1)C(=O)N([C@H](Cc1ccc(C(F)(F)F)cc1)C(=O)O)C2=O`, the Potency result in assay [1] and in assay [2] was “inactive” each time.

As for `CCN(CC)CCn1c(-c2ccccc2)nc2c(N3CCOCC3)nc(C)nc21`, the Potency result in assay [1] and in assay [2] was “inactive” throughout.

As to `Cc1cccc(CNc2ncnc3ccc(-c4ccc5c(c4)OCCO5)cc23)c1`, the Potency result in assay [1] and in assay [2] was “inactive” in each case.

Consider `O=C(Nc1cccnc1)c1cccs1`, for which the Potency result in assay [1] and in assay [2] was “inactive” in each case.

Regarding `COc1cc(O)c(C(CC(=O)N2CCCC(C(=O)N3CCCCC3)C2)c2ccc3c(c2)OCO3)c(OC)c1` (stereo unspecified), the Potency result in assay [1] and in assay [2] was “inactive” each time.

For the compound `Cc1cc2c(s1)c1cnn(Cc3ccc(C(F)(F)F)cc3)c(=O)c1n2C`, the Potency entry in assay [1] and in assay [2] was “inactive” each time.

For `CC(C)(C)OC(=O)N1CCN(c2ccc(NCc3ncc(-c4ccc(C#N)cc4)s3)cc2)CC1`, in assay [1], the Potency is 4.47 µM (active). The Potency entry in assay [2] is “inactive”.

With `O=C(Nc1nc(-c2ccccc2)cs1)c1ccncc1NS(=O)(=O)c1ccc2c(c1)CCC2`, the Potency entry in assay [1] and in assay [2] was “inactive” throughout.

On to `C=C(C)C(=O)OC1[C@@H]2C(=C)C(=O)O[C@@H]2C[C@@H](C)[C@@H]2C=CC(=O)[C@@]12C` (stereo partly specified), for which the Potency entry in assay [1] and in assay [2] was “inactive” each time.

As to `Cc1ccc(NC(=O)CN2C(=O)N/C(=C\c3cccn3-c3ccc([S+](N)(=O)[O-])cc3)C2=O)cc1`, the Potency entry in assay [1] and in assay [2] was “inactive” each time.

Turning to `COc1cccc(CNc2ccc(S(=O)(=O)Nc3nc(C)cs3)cc2)c1O`, the Potency result in assay [1] and in assay [2] was “inactive” throughout.

As for `O=S(=O)(NCc1ccccc1)c1ccc(O)c2ncccc12`, the Potency result in assay [1] and in assay [2] was “inactive” in each case.

With `CC1(C)CC2CC(C)(CN2S(=O)(=O)c2ccc(C(=O)Nc3ccc(Cl)cc3)cc2)C1` (stereo unspecified), the Potency entry in assay [1] and in assay [2] was “inactive” each time.

Consider `O=S(=O)(Nc1nccs1)c1ccc(NCc2ccc(Cl)cc2O)cc1`, for which the Potency entry in assay [1] and in assay [2] was “inactive” in each case.

`O=c1c2ccccc2nc2sc(Nc3cccc(Cl)c3)nn12`: the Potency entry in assay [1] and in assay [2] was “inactive” each time.

Turning to `O=C(COC(=O)CNC(=O)C1CCCCC1)Nc1cc(C(F)(F)F)ccc1Cl`, the Potency entry in assay [1] and in assay [2] was “inactive” in each case.

Take `O=C(CSc1ccccc1)Nc1nnc(COc2ccc(Cl)cc2)s1`: the Potency entry in assay [1] and in assay [2] was “inactive” throughout.

As for `Cc1cn([C@H]2C[C@H](N[S+](=O)([O-])Cc3ccc([N+](=O)[O-])cc3)[C@@H](CO)O2)c(=O)[nH]c1=O`, the Potency result in assay [1] and in assay [2] was “inactive” throughout.

For `CN(CC(=O)Nc1ccc(N2CCOCC2)cc1)Cc1ccccc1O`, the Potency entry in assay [1] and in assay [2] was “inactive” throughout.

In the case of `CCC(C)/C=C(C)/C=C/C1=CC2=C(Cl)C(=O)C(C)(OC(C)=O)C(=O)C2(O)C(OC)O1` (stereo unspecified), the Potency entry in assay [1] and in assay [2] was “inactive” each time.

For the compound `Fc1ccccc1N1CCN(c2nc(-c3cccs3)nc3ccccc23)CC1`, the Potency entry in assay [1] and in assay [2] was “inactive” in each case.

For `COC(=O)[C@H](O)[C@H]1C(C)(C)[C@H](OC(C)=O)[C@@]2(O)C(=O)[C@]1(C)C1CC[C@]3(C)C(CC(=O)O[C@H]3c3ccoc3)[C@]13O[C@@H]32` (stereo partly specified), the Potency result in assay [1] and in assay [2] was “inactive” throughout.

For `O=C1CCCc2cc(S(=O)(=O)Nc3cnccc3C(=O)Nc3nc(-c4ccccc4)cs3)ccc2N1`, the Potency entry in assay [1] and in assay [2] was “inactive” each time.

As for `COc1cc(OC)cc(-c2nnc3n2N=C(c2ccccc2OC)CS3)c1`, the Potency entry in assay [1] and in assay [2] was “inactive” throughout.

For `CCC(C)C(=O)OC1C(C)C2(O)C(C=C(CO)CC3(O)C(=O)C(C)=CC32)C2C(C)(C)C12OC(=O)C(C)C` (stereo unspecified), the Potency result in assay [1] and in assay [2] was “inactive” throughout.

As to `N#CN/C(=N\c1nnc(-c2ccncc2)s1)Nc1ccc(F)c(C(F)(F)F)c1`, the Potency entry in assay [1] and in assay [2] was “inactive” each time.

Regarding `CNc1oc(-c2cccc(Cl)c2)nc1C#N`, the Potency result in assay [1] and in assay [2] was “inactive” in each case.

For `Cn1nnnc1Sc1ncnc2scc(-c3cccc(S(C)(=O)=O)c3)c12`, the Potency result in assay [1] and in assay [2] was “inactive” throughout.

Consider `CC(=O)O[C@@]12CO[C@@H]1C[C@H](O)[C@@]1(C)C(=O)[C@H](O)C3=C(C)[C@@H](OC(=O)[C@H](O)[C@@H](NC(=O)OC(C)(C)C)c4ccccc4)C[C@@](O)([C@@H](OC(=O)c4ccccc4)C12)C3(C)C` (stereo partly specified), for which the Potency entry in assay [1] and in assay [2] was “inactive” in each case.
